Measurements published in the supplement of paper PMC3545927.
This is one part of the list. The hit rate among all sequences tested is not known here.

Molecular target: furin, P09958
Assay: furin cleavage Z-score vs untreated control; higher = more cleavage, active = 3.5 or more, inactive = 1 or less, 8 variable residues between constant flanks
Outline: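 The cleavage Z-score is the log read count relative to furin-free reactions, lowess-adjusted and scaled by median absolute deviation. Counts came from sequencing DNA released from bead-bound 8-mer peptide–cDNA fusions after digestion with purified furin for 7.5, 15 or 30 min.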
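Further: purified furin at 1:10 enzyme:substrate in 50 mM HEPES pH 7.5.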

Chain of furin, P09958 (P09958 whole entry): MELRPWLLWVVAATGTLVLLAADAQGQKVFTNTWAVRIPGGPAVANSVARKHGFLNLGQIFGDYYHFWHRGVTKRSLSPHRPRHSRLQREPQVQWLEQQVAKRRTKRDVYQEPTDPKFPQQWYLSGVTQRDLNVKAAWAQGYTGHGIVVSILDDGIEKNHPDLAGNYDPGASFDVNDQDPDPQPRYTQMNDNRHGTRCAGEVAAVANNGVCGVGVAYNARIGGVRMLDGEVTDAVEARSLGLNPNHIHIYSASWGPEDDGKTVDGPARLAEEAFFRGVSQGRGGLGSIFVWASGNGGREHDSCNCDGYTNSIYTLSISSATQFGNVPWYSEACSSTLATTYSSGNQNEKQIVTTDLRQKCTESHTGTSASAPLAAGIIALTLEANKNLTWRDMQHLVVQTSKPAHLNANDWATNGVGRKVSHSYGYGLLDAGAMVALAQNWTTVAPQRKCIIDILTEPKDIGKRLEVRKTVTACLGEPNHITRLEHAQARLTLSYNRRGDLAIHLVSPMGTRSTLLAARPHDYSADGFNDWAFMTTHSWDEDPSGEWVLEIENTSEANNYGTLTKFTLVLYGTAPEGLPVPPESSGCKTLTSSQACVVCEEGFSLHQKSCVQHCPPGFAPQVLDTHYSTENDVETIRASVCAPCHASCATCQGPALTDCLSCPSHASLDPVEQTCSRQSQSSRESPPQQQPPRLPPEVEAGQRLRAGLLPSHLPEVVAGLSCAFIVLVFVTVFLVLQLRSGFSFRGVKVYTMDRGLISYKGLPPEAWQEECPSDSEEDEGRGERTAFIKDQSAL

Row | Sequence | furin cleavage Z-score (7.5 min) | furin cleavage Z-score (15 min) | furin cleavage Z-score (30 min)
1 | CAEILLGPADAGNASASA [HC665] | 0.796 (inactive) | -1.29 (inactive) | 0.764 (inactive)
2 | CATEMEECSQAGNASASA [HC1798] | 1.39 | -0.469 (inactive) | -0.647 (inactive)
3 | CAEVVTSTWQAGNASASA [HC2262] | 0.0156 (inactive) | -1.35 (inactive) | -0.305 (inactive)
4 | CANRCRMLRSAGNASASA [FS-469] | 2.76 | 3.91 (active) | 2.25
5 | CAQRRRQRRPAGNASASA [FS-1557] | 0.0891 (inactive) | -1.68 (inactive) | 0.0903 (inactive)
6 | CAQRRRQLRSAGNASASA [FS-1254] | 9.6 (active) | 10.8 (active) | 7.49 (active)
7 | CASRCRFLRSAGNASASA [FS-1086] | 4.82 (active) | 4.36 (active) | 4.8 (active)
8 | CAMKNRFLRSAGNASASA [FS-1645] | 7.49 (active) | 7.31 (active) | 7.79 (active)
9 | CAEVEVPCHRAGNASASA [HC2450] | 1.03 | 0.836 (inactive) | 1.62
10 | CACVPCHRPSAGNASASA [HC2320] | -1.73 (inactive) | 2.15 | -0.71 (inactive)
11 | CAGGPLTNSRAGNASASA [HC1502] | -0.097 (inactive) | 1.45 | 0.841 (inactive)
12 | CAENVVCCSMAGNASASA [HC2141] | -0.000681 (inactive) | -0.718 (inactive) | 1.03
13 | CADREVLYREAGNASASA [HC1009] | 1.17 | 0.738 (inactive) | 0.787 (inactive)
14 | CAEPSRLVREAGNASASA [FS-1452] | 3.98 (active) | 5.86 (active) | 4.45 (active)
15 | CARCRRLVREAGNASASA [FS-3185] | 8.42 (active) | 9.96 (active) | 8.44 (active)
16 | CARCRRQFQEAGNASASA [FS-1887] | 0.189 (inactive) | 1.16 | 1.9
17 | CARQCRSSQGAGNASASA [FS-2288] | 1.61 | 0.149 (inactive) | 1.21
18 | CARLVRESSGAGNASASA [FS-2999] | -0.00522 (inactive) | 1.39 | 1.91
19 | CARPKRYNSGAGNASASA [FS-2437] | 0.95 (inactive) | 0.51 (inactive) | 1.14
20 | CARDSRSSGGAGNASASA [FS-2906] | -0.675 (inactive) | -1.21 (inactive) | -0.52 (inactive)
21 | CARIKRDSQGAGNASASA [FS-2338] | 12.5 (active) | 13.5 (active) | 10.5 (active)

Row | Sequence | furin cleavage Z-score (7.5 min) | furin cleavage Z-score (15 min) | furin cleavage Z-score (30 min)
22 | CARWKRDSSGAGNASASA [FS-3176] | 10.7 (active) | 12 (active) | 10.2 (active)
23 | CAKPGIYRFVAGNASASA [HC908] | 1.16 | -1.32 (inactive) | 2.33
24 | CAGVVCAAILAGNASASA [HC1108] | 0.833 (inactive) | 1.01 | 1.2
25 | CAVIDCNTCVAGNASASA [HC886] | -1.17 (inactive) | -0.722 (inactive) | -1.34 (inactive)
26 | CAGPDQRPYCAGNASASA [HC400] | 0.515 (inactive) | 0.00682 (inactive) | 0.075 (inactive)
27 | CAVPQRHRRTAGNASASA [FS-1432] | 10.8 (active) | 9.86 (active) | 9.48 (active)
28 | CAVATDALMTAGNASASA [HC878] | -0.06 (inactive) | -0.775 (inactive) | 0.231 (inactive)
29 | CARGRREARRAGNASASA [FS-2936] | 6.61 (active) | 7.38 (active) | 6.43 (active)
30 | CAPGRRRRRTAGNASASA [FS-1381] | 7.92 (active) | 8.84 (active) | 6.67 (active)
31 | CAQPRRHRRPAGNASASA [FS-1250] | 0.282 (inactive) | 1.35 | 0.113 (inactive)
32 | CAVGRRYRRTAGNASASA [FS-387] | 11.6 (active) | 9.35 (active) | 8.06 (active)
33 | CASWDQMWKCAGNASASA [HC962] | 1.5 | -0.918 (inactive) | -0.53 (inactive)
34 | CAAAEEQKLPAGNASASA [HC1378] | -1.36 (inactive) | -0.838 (inactive) | -1.05 (inactive)
35 | CAWMNRLIAFAGNASASA [HC1118] | 0.154 (inactive) | 0.647 (inactive) | 1.16
36 | CAHVPCHRPSAGNASASA [HC2315] | 1.79 | 0.404 (inactive) | 0.971 (inactive)
37 | CAMNECSQHLAGNASASA [HC1701] | -0.476 (inactive) | 0.465 (inactive) | 1.3
38 | CAEGVVCCSMAGNASASA [HC2136] | 0.615 (inactive) | 1.53 | -0.0256 (inactive)
39 | CAEVLYREFDAGNASASA [HC1010] | -0.000681 (inactive) | -0.163 (inactive) | -0.163 (inactive)
40 | CARGRRRRRTAGNASASA [FS-1399] | 6.1 (active) | 5.39 (active) | 6 (active)
41 | CARGRRKKKCAGNASASA [FS-1398] | 0.559 (inactive) | 2.05 | 2.1
42 | CAPVVPQSFQAGNASASA [HC769] | 0.521 (inactive) | -0.599 (inactive) | -1.31 (inactive)
